{"source": "PubChem BioAssay (EPA / NIEHS)", "note": "Results filed as inconclusive are left out. Calls of active or inactive are those of the source. The calls were made as follows: active = hit-call score of the fitted dose curve at least 0.9, where 1 is the maximum; inactive = score below 0.9."}
{"read-out": "Cytochrome P450 2C9 (Homo sapiens) (UniProt P11712)", "assay": "CLD_CYP2C9_48hr: CellzDirect (CLD) Gene Expression Assay for xenobiotic metabolism (CYP2C9) at 48 hours (AID 2283701)", "description": "CLD_48hr is a cell-based, multiplexed-readout assay that uses hepatocyte, a human liver primary cell, with measurements taken at 48 hours after chemical dosing in a 96-well plate.CLD_CYP2C9_48hr is one of 16 assay component(s) measured or calculated from the CLD_48hr assay. It is designed to make measurements of mRNA induction, a form of inducible reporter, as detected with chemiluminescence signals by Quantitative Nuclease Protection Assay (qNPA) technology.Data from the assay component CLD_CYP2C9_48hr was analyzed at the endpoint, CLD_CYP2C9_48hr, in the positive analysis fitting direction relative to DMSO as the negative control and baseline of activity. Using a type of inducible reporter, gain-of-signal activity can be used to understand changes in the reporter gene as they relate to the gene CYP2C9. Furthermore, this assay endpoint can be referred to as a primary readout. To generalize the intended target to other relatable targets, this assay endpoint is annotated to the cyp intended target family, where subfamily is xenobiotic metabolism.\nHuman hepatocyte cultures were treated daily for two consecutive days with fresh dosing solutions containing appropriate concentrations of the 320 ToxCast chemicals (chemical identities were blinded to CellzDirect and other ToxCast collaborators), vehicle control (0.2% DMSO), and positive control inducers as summarized in Table 1. Due to the large number of treatment groups and chemicals examined, the ToxCast chemicals were divided into two groups (spanning two independent cultures of hepatocytes from separate donor preparations (Hu778: ToxCast plates 1 and 2; Hu776: ToxCast plates 3 and 4). Each preparation of human hepatocyte cultures was treated with respective vehicle control, medium only control, set of six positive controls/reference chemicals for the five hepatic receptor pathways, and a subset of eight of the ToxCast chemicals (indoxacarb, pyrithiobac-sodium, norflurazon, cyhalofop-butyl, methomyl, thiram, acetochlor, and propiconazole). These replicate data, coupled with internal replicates designed within the blinded ToxCast chemical library, provided additional data to evaluate interindividual differences between hepatocyte preparations and their potential impact on chemical profiles.Cell morphology and integrity were evaluated using phase-contrast microscopy as an indicator of hepatocyte cell health (Tyson & Green, 1987). Cultures for each treatment group (i.e., media, vehicle [0.2% DMSO], positive control inducers [multiple concentrations], and the ToxCast chemicals [multiple concentrations]) were observed and cell morphology was assessed relative to vehicle control cultures at each harvest time point (0, 6, 24, or 48 h). […] Images were evaluated at the conclusion of the study to assess changes in cell integrity and account for the effects of chemical exposure on uncharacteristic changes in concentration-dependent gene expression profiles. The results from these determinations of apparent cytotoxicity were annotated (yes/no) alongside the corresponding qNPA data for reference.At the conclusion of each treatment period, hepatocyte cultures (96-well) were washed with 1 volume of HBSS, lysed by addition of 25 ul ArrayPlate lysis buffer (HTG, Tucson, AZ), and 70 ul/well of Denaturation Oil, denatured by incubation at 95C for 10 min, and frozen at approximately -70C until analysis by nuclease protection assay (qNPA) (Roberts et al., 2007). For qNPA analysis, cell lysates were thawed at 50C for approximately 30 min, qNPA probes were added, and samples were incubated at 95C for 10 min to begin the detection process by denaturing the target RNA, dissociating the duplexes and secondary structure hybridization. At the conclusion of the hybridization period, S1 nuclease reagent was added to each sample to digest all nonprotected nucleotides at 50C for 60-90 min. […]"}
{"compound": "CC(=NC#N)N(C)Cc1ccc(Cl)nc1", "outcome": "inactive"}
{"compound": "CCOP(=O)(SC(C)CC)N1CCSC1=O", "note": "(configuration not stated)", "outcome": "inactive"}
{"compound": "CSc1nnc(C(C)(C)C)c(=O)n1N", "outcome": "inactive"}
{"compound": "CCCCOC(=O)[C@@H](C)Oc1ccc(Oc2ccc(C#N)cc2F)cc1", "outcome": "inactive"}
{"compound": "CCCSP(=O)(OCC)Oc1ccc(Br)cc1Cl", "note": "(configuration not stated)", "outcome": "inactive"}
{"compound": "CCOP(=S)(OCC)Oc1ccc2c(C)c(Cl)c(=O)oc2c1", "outcome": "inactive"}
{"compound": "CN(C)C(=O)Nc1cccc(C(F)(F)F)c1", "outcome": "inactive"}
{"compound": "CCOP(=S)(OCC)SCCSCC", "outcome": "inactive"}
{"compound": "CCc1cccc(CC)c1N(COC)C(=O)CCl", "outcome": "inactive"}
{"compound": "CCc1cccc(C)c1N(C(=O)CCl)C(C)COC", "note": "(configuration not stated)", "outcome": "inactive"}
{"compound": "CN1COCN(Cc2cnc(Cl)s2)C1=N[N+](=O)[O-]", "outcome": "inactive"}
{"compound": "COP(=O)(OC)SCn1c(=O)oc2cc(Cl)cnc21", "outcome": "inactive"}
{"compound": "COP(=O)(NC(C)=O)SC", "note": "(configuration not stated)", "outcome": "inactive"}
{"compound": "CC(COc1ccc(Oc2ccccc2)cc1)Oc1ccccn1", "note": "(configuration not stated)", "outcome": "inactive"}
{"compound": "CNc1cnn(-c2cccc(C(F)(F)F)c2)c(=O)c1Cl", "outcome": "inactive"}
{"compound": "O=c1ccc(=O)[nH][nH]1", "outcome": "inactive"}
{"compound": "C#CC(C)(C)NC(=O)c1cc(Cl)cc(Cl)c1", "outcome": "inactive"}
{"compound": "CNC(=O)ON=C(SC)C(=O)N(C)C", "outcome": "inactive"}
{"compound": "CCOC(=O)COc1cc(-c2nn(C)c(OC(F)F)c2Cl)c(F)cc1Cl", "outcome": "inactive"}
{"compound": "Cc1cc(C2CC2)nc(Nc2ccccc2)n1", "outcome": "inactive"}
{"compound": "CCOP(=S)(Oc1cnc(C(C)(C)C)nc1)OC(C)C", "note": "(configuration not stated)", "outcome": "inactive"}
{"compound": "Cc1ccn2nc(S(=O)(=O)Nc3c(F)cccc3F)nc2n1", "outcome": "inactive"}
{"compound": "CC(C)[C@H](C(=O)O[C@H](C#N)c1cccc(Oc2ccccc2)c1)c1ccc(Cl)cc1", "outcome": "inactive"}
{"compound": "CCCSP(=O)(OCC)SCCC", "outcome": "inactive"}
{"compound": "CCCCSP(=O)(SCCCC)SCCCC", "outcome": "inactive"}
{"compound": "CC(C)=CC1C(C(=O)OCN2C(=O)C3=C(CCCC3)C2=O)C1(C)C", "note": "(configuration not stated)", "outcome": "inactive"}
{"compound": "CON=C(C(=O)OC)c1ccccc1CON=C(C)c1cccc(C(F)(F)F)c1", "outcome": "inactive"}
{"compound": "CSc1nc(NC(C)C)nc(NC(C)C)n1", "outcome": "inactive"}
{"compound": "COc1cc(OC)nc(Sc2cccc(Cl)c2C(=O)O)n1", "outcome": "inactive"}
{"compound": "CCC(=NOC/C=C/Cl)C1=C(O)CC(C2CCOCC2)CC1=O", "note": "(configuration not stated)", "outcome": "inactive"}
{"compound": "CC(C)N(C(=O)SCC(Cl)=C(Cl)Cl)C(C)C", "outcome": "inactive"}
{"compound": "CCOP(=S)(OCC)OC(Cl)C(Cl)(Cl)Cl", "note": "(configuration not stated)", "outcome": "inactive"}
{"compound": "CCOP(=O)(OCC)Oc1cc(C)nc(C(C)C)n1", "outcome": "inactive"}
{"compound": "COc1ccc(C(=CC(=O)N2CCOCC2)c2ccc(Cl)cc2)cc1OC", "outcome": "inactive"}
{"compound": "CCOP(=O)(NC(C)C)Oc1ccc(SC)c(C)c1", "note": "(configuration not stated)", "outcome": "inactive"}
{"compound": "C#CCC1=C(C)C(OC(=O)C2C(C=C(C)C)C2(C)C)CC1=O", "note": "(configuration not stated)", "outcome": "inactive"}
{"compound": "COc1cccc(C(=O)NN(C(=O)c2cc(C)cc(C)c2)C(C)(C)C)c1C", "outcome": "inactive"}
